Results taken from PubChem BioAssay AID720504 (National Center for Advancing Translational Sciences (NCATS), 2013).
About 10,000 (2.8%) of roughly 360,000 compounds were called active. Another 4% or so got no clear call; they are omitted. For the sample, actives were picked, then their nearest neighbours and some compounds at random. Values without a mark were called inactive. The call rests on the fitted dose curve; in most records, active means well fitted inhibition curve with a large enough effect; inconclusive means small, poorly fitted or top-dose-only effect; inactive means flat fitted curve, though single readings scatter.

biological target: Serine/threonine-protein kinase PLK1 (Homo sapiens) (UniProt P53350); assay: qHTS for Inhibitors of PLK1-PDB (polo-like kinase 1 - polo-box domain): Primary Screen; settings: Plk1 PBD binding of FITC phosphopeptide, fluorescence polarization; further: nearly all actives have a fitted effect of over 65% in size; on max response, negative = inhibition: series mostly up to about 57 µM
On the % scale 0 is the no-effect control and ±100 the full control effect; potency means the concentration at half of the fitted maximal effect.

Chain of Serine/threonine-protein kinase PLK1 (Homo sapiens) (P53350 whole entry, looked up, the tested form may be a part): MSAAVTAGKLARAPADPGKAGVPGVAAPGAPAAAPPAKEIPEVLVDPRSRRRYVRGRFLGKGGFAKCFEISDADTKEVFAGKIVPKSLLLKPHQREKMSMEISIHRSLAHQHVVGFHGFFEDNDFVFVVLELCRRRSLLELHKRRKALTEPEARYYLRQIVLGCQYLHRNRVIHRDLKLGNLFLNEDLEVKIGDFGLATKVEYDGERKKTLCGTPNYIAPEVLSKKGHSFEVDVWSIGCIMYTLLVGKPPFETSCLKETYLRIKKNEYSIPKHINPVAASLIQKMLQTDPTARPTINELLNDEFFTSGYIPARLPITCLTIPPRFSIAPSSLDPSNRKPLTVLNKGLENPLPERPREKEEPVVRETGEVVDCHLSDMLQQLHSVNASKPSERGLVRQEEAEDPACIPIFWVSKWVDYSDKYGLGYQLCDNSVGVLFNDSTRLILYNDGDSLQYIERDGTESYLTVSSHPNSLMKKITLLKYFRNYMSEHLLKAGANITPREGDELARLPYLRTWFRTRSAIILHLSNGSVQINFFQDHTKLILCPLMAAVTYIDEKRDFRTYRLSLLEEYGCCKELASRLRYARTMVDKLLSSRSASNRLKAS

In order of falling max response, negative = inhibition:
1. CC12CCC3C(CCC4CC(=O)CCC43C)C1CC(=NO)C2=O (stereo unspecified)  6.72%
2. CC(C)N(CC#CCC1(O)c2ccccc2-c2ccccc21)C(C)C  4.02%
3. CC[N+](CC)(CC)CCCCCCCCCC[N+](CC)(CC)CC  3.96%
4. Cc1cccc(NC(=O)OC2CN3CCC2CC3)c1 (stereo unspecified)  3.5%
5. C[C@]12CCCCC1=CC(=O)C1C2CC[C@@]2(C)C1C[C@@H](F)[C@@H]2O (stereo partly specified)  2.07%
6. CCOP(=O)(OCC)C(NC(=O)c1ccc(OC)cc1)C(Cl)(Cl)Cl (stereo unspecified)  1.87%
7. CC(=O)Cc1ccc(OC(C)C)cc1  1.86%
8. CCOC(=O)C1SC2(C(F)(F)C(F)F)CC1(O)c1c(c(OC)c3occc3c1OC)O2 (stereo unspecified)  0.906%
9. C=C(C)C1(CCCC)C(=O)NC(=S)NC1=O  0.58%
10. Cc1ccc(N(C)C(=O)Oc2cccc3ccc(C)nc23)cc1  0.137%
11. CCOP(=O)(OCC)C(NC(=O)NC)C(N)=O (stereo unspecified)  0.136%
12. CCCC[N+]1(C)C2CC(OC(=O)C(CO)c3ccccc3)CC1C1OC12 (stereo unspecified)  -0.372%
13. C[N+]12CN3CN(CN(C3)C1)C2  -1.32%
14. N#CC1=C(N)Oc2c(c(=O)oc3ccccc23)C1c1ccccc1OC(=O)c1cccs1 (stereo unspecified)  -2.78%
15. CN(C)C(=O)Oc1ccc(NC(=O)N2CCOCC2)cc1  -3.11%
16. CCOc1ccc(C2SCC(=O)Nc3c2c(C)nn3C2CCOC(C)(C)C2)cc1 (stereo unspecified)  -3.25%
17. O=c1[nH]c(O)c(C=Nc2cc(F)cc(F)c2)c(=O)[nH]1  -3.46%
18. CCOC(=O)c1cccc(C2=C(CNC(=O)c3ccncc3)[C@H]3CC[C@@H](C2)N3Cc2ccccc2)c1  -3.52%
19. CCCCC(=O)N/N=C/c1c(O)n(CCC2=CCCCC2)c(=O)[nH]c1=O  -3.58%
20. CN(C)CC1CCCCC1=O (stereo unspecified)  -3.76%
21. O=c1c2ccccc2nc(-c2ccc(Cl)cc2Cl)n1-c1ccncc1  -3.78%
22. CCOC(=O)CNC(=O)N1Cc2cc(N3CCCCC3)ccc2-n2nncc2C1  -3.84%
23. CN1CCN(C(=O)COc2ccc(C(C)(C)C)cc2Br)CC1  -4.1%
24. COc1ccc(CCn2c(O)c(C=NCCCn3ccnc3)c(=O)[nH]c2=O)cc1OC  -4.17%
25. COCc1cc(OC(=O)N(C)C)nc(-c2ccc(C)c(Cl)c2)n1  -4.36%
26. COc1ccc(-n2nnnc2C(c2cccc3ccccc23)N2CCC(n3c(=O)[nH]c4ccccc43)CC2)cc1 (stereo unspecified)  -4.82%
27. CCC(C)(O)C(=O)OC1C(=O)OC2CC3C(C)=CC(=O)C(O)C3(C)C3C4(O)OCC23C1C(C)C4O (stereo unspecified)  -4.99%
28. CCOC(=O)C1CN(C)CCC1=O (stereo unspecified)  -5.51%
29. N=c1ccccn1Cc1ccccc1  -5.72%
30. O=c1c2ccccc2nc(CBr)n1-c1ccc(Cl)cc1  -5.73%
31. CCC(=O)c1ccc(OCC(=O)N2CCN(CC(=O)Nc3ccc(C)cc3)CC2)cc1  -6.03%
32. O=C(CCCn1c(=O)[nH]c2cc(Cl)ccc2c1=O)N1CCC2(CC1)OCCO2  -6.33%
33. Cn1c(C(=O)N2CCC(C(=O)N3CCC4(CC3)OCCO4)CC2)cc2sccc21  -6.93%
34. Cc1cc(=O)oc2c(C)c(OCC(=O)N3CCN(Cc4ccc5c(c4)OCO5)CC3)ccc12  -7.37%
35. COC(=O)C1=C(c2ccc(OCc3ccccc3)cc2)C[C@@H]2CC[C@H]1N2C(=O)NCc1cccc(F)c1  -7.41%
36. COc1ccc(NC(=O)N2Cc3ccccc3-n3nncc3C2)cc1  -7.51%
37. COc1ccccc1NC(=O)N1C[C@@H]2C[C@@H](C1)c1cccc(=O)n1C2  -7.73%
38. C=CCN(CC=C)C(=O)Nc1ccc(OCC)cc1  -8.48%
39. O=C(NC(=S)N1C[C@H]2C[C@H](C1)c1cccc(=O)n1C2)c1ccc(F)cc1  -8.97%
40. O=C(N/N=C/c1c(O)n(Cc2ccccc2)c(=O)[nH]c1=O)c1ccccc1  -9.07%
41. COC(=O)C1=C(c2ccc(Cl)c(C(F)(F)F)c2)C[C@@H]2CC[C@H]1N2C(=O)NC(C)C  -9.53%
42. CC(=NCC1CCCO1)c1c(O)n(-c2ccccc2)c(=O)[nH]c1=O (stereo unspecified)  -9.8%
43. ClC(Cl)(Cl)c1ccccc1  -9.92%
44. COc1cc(C(=O)N2Cc3ccc(Br)cc3-n3nncc3C2)cc(OC)c1OC  -10%
45. CC=C(C)C(=O)OC1CCN2CC=C(COC(=O)C(O)(C(C)OC)C(C)(C)O)C12 (stereo unspecified)  -10.3%
46. COC(=O)C1=C(c2ccc(-c3ccccc3)c(F)c2)C[C@@H]2CC[C@H]1N2C(=O)NCc1ccc(F)cc1  -10.9%
47. NCCc1c[nH]c2ccc(O)cc12  -10.9%
48. CCC(C)n1c(O)c(/C=N/Nc2nc3c(c(=O)n(C)c(=O)n3C)n2C)c(=O)[nH]c1=S (stereo unspecified)  -11.1%
49. COC(=O)C[C@H]1CC[C@H]2NC[C@@H](O)COC[C@@H]2O1  -11.8%
50. c1cc2c(c(NC3=NCCCS3)c1)CCCC2  -11.8%
51. CCC(=O)OC(Cc1ccccc1)(c1ccccc1)C(C)CN(C)C (stereo unspecified)  -11.9%
52. CC(C)c1ccc(OCC(=O)N2CCN(C)CC2)c(Br)c1  -13.2%
53. CC(=NCc1ccc2c(c1)OCO2)c1c(O)[nH]c(=O)[nH]c1=O  -14.7%
54. CN1CCC(OC(=O)c2cccc(F)c2)CC1  -15.3%
55. O=C(Nc1cccc(OC(=O)N2CCCCC2)c1)N1CCOCC1  -15.9%
56. Nc1ccc([N+](=O)[O-])cc1  -16%
57. O=c1c2ccccc2[nH]c(=S)n1-c1cccc(Cl)c1  -18.6%
58. CCC(=NCc1ccco1)c1c(O)n(Cc2ccccc2)c(=O)[nH]c1=O  -18.9%
59. O=C(COc1ccc2ccccc2c1)N1CCN(Cc2ccncc2)CC1  -21.6%
60. COc1ccc(-c2nc(CS(=O)CC(=O)N3CCC4(CC3)OCCO4)c(C)o2)cc1 (stereo unspecified)  -28%

c1ccc(Cc2nn3c(Cn4cnc5ccccc54)nnc3s2)cc1 was tested, and the Potency was 11.9 µM (active).
In the case of Cc1noc(C)c1CSc1nc2cc(S(=O)(=O)N3CCOCC3)ccc2o1, the Potency is reported as 21.2 µM (active).
For CC(C)(C)c1ccc(OC(=O)N2CCCCC2)cc1, the Potency was 23.8 µM (active).
In the case of Cc1ccc2c(c1)=C/C(=C\c1c(O)[nH]c(=O)[nH]c1=O)C(=O)N=2, the Potency is reported as 11.9 µM (active).
For O=C1NC(=O)N(CCc2ccc(F)cc2)C(=O)/C1=C/C=C/c1ccccc1, the Potency was 0.532 µM (active).
With CCOC(=O)[C@]12Cc3ccccc3[C@H]1N(C1CCCCC1)C(=O)c1cc(OC)ccc12 the Potency was 10.6 µM (active).
COc1ccc(CN2C(=O)NC(=O)/C(=C\c3ccc(OC)c(OC)c3OC)C2=O)cc1 was tested, and the Potency was 7.52 µM (active).
C=CCN1C(=O)NC(=O)/C(=C/c2ccc(OCC(=O)Nc3ccc(C)cc3)cc2)C1=O was tested, and the Potency was 8.44 µM (active).
With COC(=O)N(c1ccc(OC)cc1)P1(=S)OCCC(C)O1 (stereo unspecified) the Potency was 2.67 µM (active).
In the case of COc1ccc(N2C(=O)/C(=C/c3ccco3)C(=O)NC2=S)cc1, the Potency is reported as 2.67 µM (active).
With CC/C(=N\NC(=O)c1ccccc1O)c1c(O)n(Cc2ccccc2)c(=O)[nH]c1=O the Potency was 16.8 µM (active).
With CCOc1ccc(CN(CCCl)CCCl)cc1C(=O)OC the Potency was 26.7 µM (active).
O=C(O)COc1ccccc1/C=C1\C(=O)NC(=O)N(CCC2=CCCCC2)C1=O was tested, and the Potency was 11.9 µM (active).
In the case of CC(=O)c1ccc(OC(NC(=O)Cc2ccccc2)C(Cl)(Cl)Cl)cc1 (stereo unspecified), the Potency is reported as 13.4 µM (active).
For O=C1NC(=O)N(Cc2ccco2)C(=O)/C1=C\c1cccn1CCOc1ccccc1, the Potency was 15 µM (active).
For O=C1NC(=O)N(Cc2ccco2)C(=O)/C1=C\c1ccc(-c2ccc(F)cc2)o1, the Potency was 0.423 µM (active).
